# Many of the other results were omitted from the sample, so hits are more common in it than they were.
# Vaccinia Venus: inhibitors of vaccinia virus (Venus reporter). Vaccinia virus Venus reporter expression, fluorescence. Potency, µM (titrated, usually from 36.5 µM), without a hit: top-dose activity change, negative = inhibition, usual class: inhibitors. 330,000 compounds, 0.46% hits. AID 720580; calls by dose curve; tested in A549 cells; also: potency is read from the fitted curve at half-maximal effect; % is scaled to controls: 0 for no effect and ±100 for the full control effect; nearly all actives have a fitted effect of over 30% in size
# Shiga toxin inh: inhibitors of Shiga toxin in Vero cells; Vero cells, Shiga toxin protein synthesis inhibition reporter; inhibition, % at 38.7 µM; 290,000 compounds, 9.2% hits; AID 2315; in the data active = inhibition mostly above about 28%, no sharp cut-off; inactive = mostly below about 43%; also: 0% is about no effect
# Lassa entry inh: Lassa virus entry inhibition; Lassa virus pseudotype entry inhibition, cell reporter; Potency, µM (highest dose often 37.9 µM), for the others: at the highest dose activity change, negative = inhibition, most hits filed as inhibitors; 300,000 compounds, 1.2% hits; calls by dose curve; tested in HEK293 cells; also: potency is read from the fitted curve at half-maximal effect; % is scaled to controls: 0 for no effect and ±100 for the full control effect; nearly all actives have a fitted effect of over 50% in size
# MARV entry inh: inhibitors of Marburg virus binding or cell entry; Marburg virus pseudotyped entry inhibition, cell reporter; Potency, µM (series often up to 37.8 µM), without a hit: at the highest dose activity change, negative = inhibition, most hits filed as inhibitors; 300,000 compounds, 1.8% hits; calls by dose curve; tested in HEK293 cells; also: potency is read from the fitted curve at half-maximal effect; % is scaled to controls: 0 for no effect and ±100 for the full control effect
# Vaccinia mCherry: inhibitors of vaccinia virus infection (mCherry reporter signal) | 310,000 compounds, 0.63% hits | AID 720579 | Potency, µM (highest dose often 36.5 µM), without a hit: at the top dose activity change, negative = inhibition, most hits filed as inhibitors | Vaccinia virus mCherry reporter infection, fluorescence; calls by dose curve; tested in A549 cells; also: potency is read from the fitted curve at half-maximal effect; % is scaled to controls: 0 for no effect and ±100 for the full control effect; nearly all actives have a fitted effect of over 35% in size
# Cycloheximide cs: affects cycloheximide protein synthesis inhibition readout, counter-screen; max response, %; AID 2314; 300,000 compounds, 12% hits; cell reporter, cycloheximide protein synthesis inhibition counterscreen; in the data active = max response mostly above about 13%, no sharp cut-off; inactive = mostly below about 14%; also: read at 38.3 µM for the half of the compounds with a filed dose; 0% is about no effect
# * = called active by the depositor; i = inactive; ? = inconclusive; . = not tested or not shown; + = active, no number; [ ] = another dose, or the depositor's remark.
SMILES,Vaccinia Venus,Shiga toxin inh,Lassa entry inh,MARV entry inh,Vaccinia mCherry,Cycloheximide cs
Cc1ccc(S(=O)(=O)Nc2cccc3ncccc23)s1,?,-5.2,8.91µM*,10µM*,?,26.4
Cc1nnc(SCc2nc(N)nc(Nc3ccccc3)n2)s1,.,68.9*,-7.6%,0.4%,.,38.2*
Cc1ccc(S(=O)(=O)N2CCN(c3nc(C(N)=O)nc4ccccc34)CC2)cc1,-9.8%,.,.,.,-13.8%,.
c1ccc(N2CCN(c3nc4ccccc4n4nnnc34)CC2)cc1,16.9%,27.8*,-8.7%,-2.3%[46.1 µM],.,37.7*
COc1ccc(OC)c(NC(=O)c2ccc(Cl)cc2)c1,-10.4%,22.7,-19.0%,-29.9%[46.1 µM],-10.7%,9.9
Cc1ccc(C(=O)Nc2cc(Cl)ccc2OC(=O)c2ccc(C)cc2)cc1,.,97.8*,.,3.2%,.,35.7*
CCOc1ccc(NC(=O)CCS(=O)(=O)c2ccc3c(c2)n(C)c(=O)c(=O)n3C)cc1,-9.9%,.,0.1%[46.1 µM],-8.5%[46.1 µM],-7.5%,.
C=CC[C@H](CC(=O)N(CCO)Cc1ccccc1)C(=O)N[C@H](COC(=O)[C@@H](CC=C)Cc1ccc(F)cc1)C(C)(C)C,?,.,.,.,-5.3%,.
CCCSc1ncc(Cl)c(C(=O)Nc2c(C(=O)c3ccc(F)cc3)oc3ccccc23)n1,-10.6%,.,11.4%[46.1 µM],-2.1%[46.1 µM],-12.5%,.
O=C(NNC(=S)Nc1ccccc1)c1ccc2ncccc2c1,-28.6%,56.3*,4.4%,2.5%[46.1 µM],-27.4%,37.4*
COc1cc(C(=O)N=C2SC3CS(=O)(=O)CC3N2c2ccccc2)cc(OC)c1OC (configuration not stated),.,-5.1,.,.,.,-1.7
O=C(Nc1nccs1)c1ccc(CSc2nnnn2-c2ccccc2)cc1,.,40.6,-23.5%,?,.,44.3*
C/C(=N\Nc1nc(-c2cc(C)ccc2C)cs1)c1cc2ccccc2oc1=O,2.8%,2.2,2.1%,?,-5.7%,0.6
CCCc1nn(C)c(C(=O)Nc2cccc(C)c2)c1Cl,-17.1%,55.0*,?,1.8%,-14.5%,58.5*
CC(C)(C)c1csc(NC(=O)c2ccc(Cl)s2)n1,?,102.6*,?,?,.,62.8*
CCn1c(C)c(C)c2cc(C(=O)NCCCN3CCCCC3C)ccc21 (configuration not stated),-17.5%,-11.9,-18.4%[46.1 µM],.,-21.3%,-2.3
CN(C(=O)c1ccc2c(c1)OCO2)C1(C(=O)NC2CCCC2)CCCCC1,-0.1%,6.6,26.7%,-11.7%,?,-3.4
COc1ccc(-c2cc(C(=O)N(C)Cc3cccc(OC)c3OC)c3ccccc3n2)cc1OC,-1.5%,-7.1,.,?,-23.2%,0.2
COc1ccccc1C(=O)N[C@@H]1c2ccccc2C2(CCN(Cc3c(O)cccc3OC)CC2)[C@H]1O,?,.,.,.,-17.1%,.
CC1Oc2ccccc2C=C1/C=N/NC(=O)c1ccccc1O (configuration not stated),-12.6%,+,-23.7%,-2.5%,-28.2%,43.4*
O=C(N/N=C\c1ccncc1)c1ccc(Cl)s1,-22.3%,24.6,3.5%[46.1 µM],-15.1%[46.1 µM],-25.8%,14.9
CCOC(=O)c1sc(NC(=O)Nc2ccccc2Cl)cc1C,10µM*,112.8*,7.94µM*,?,?,69.0*
CC(C)Oc1ccc(CSc2ncn[nH]2)cc1,-7.0%,50.9*,?,?,-3.1%,32.4*
O=C(CCC(=O)c1cccs1)Nc1ccc(N2CCCCC2)cc1,-6.7%,86.2*,?,?,3.3%,44.8*
CCOc1ccc(NC(=O)Cn2c(C)cc3ccccc3c2=O)cc1,-1.1%,.,-0.5%[46.1 µM],?,-5.8%,.
SMILES,Vaccinia Venus,Shiga toxin inh,Lassa entry inh,MARV entry inh,Vaccinia mCherry,Cycloheximide cs
NC(N)=Nc1ccc2[nH]c3c(c2c1)C[C@@]1(O)[C@H]2Cc4ccc(O)c5c4[C@@]1(CCN2CC1CC1)[C@H]3O5,-4.8%,-7.4,2.31µM*,25.9µM*,-14.5%,-7.0
Cc1c(C2(O)CCCCC2)[nH]c2ccc(C(F)(F)F)cc12,-29.9%,.,.,.,-24.7%,.
CS(=O)(=O)c1ccc(-n2c(=O)n(Cc3ccccc3)c(=O)c3[nH]cnc32)cc1,.,-4.3,.,.,.,-3.7
COc1ccccc1/C=C/C(=O)c1c2c(c(C)[nH]c1=O)CCCC2,11.2µM*,22.8,-45.6%[14.3 µM],20.6µM*,?,8.8
COc1cc(/C=C/c2ccc3cccc(O)c3n2)cc(Br)c1OC,-3.3%,163.7*,-14.0%,?,?,78.3*
COc1ccc(CNC(=O)[C@H](C)NC(=O)C2CCN(C(=O)[C@@H](N)CCSC)CC2)cc1,2.4%,-1.7,.,.,0.5%,-1.1
CCOC1=C/C(=C/c2c(N)n3nc(-c4ccccc4)sc3nc2=O)C=CC1=O,-5.6%,-9.6,?,?,-13.7%,-2.7
CCOc1ccc2nc(NC(=O)c3cnc(C)cn3)sc2c1,-14.8%,23.8,-22.4%,-22.7%,.,17.9*
CC(C)(C)NC(=O)COC(=O)c1snc(C(=O)NC2CCCCC2)c1N,.,37.1*,?,-13.2%,.,17.9*
CCOc1ccc(CNc2nc3ccccc3n2C)cc1,.,.,.,.,.,38.8*
O=C(CCS(=O)(=O)c1cc2c(cc1Cl)NC(=O)CO2)NCc1ccccc1Cl,7.6%,.,-5.3%[46.1 µM],.,-7.9%,.
CN1CCN(CC(=O)Nc2nc3c(s2)CCCC3)CC1,.,15.5,.,.,.,21.0
